# From paper PMC7862700, “An all-to-all approach to the identification of sequence-specific readers for epigenetic DNA modifications on cytosine”
# Experiments:
# Test in all cases: DAPPL (digital affinity profiling via proximity ligation, sequencing); 10 mM Tris-HCl pH 7.5, 50 mM NaCl, 1 mM DTT, 4% glycerol, room temperature, 30 min; GST-TFs on glutathione beads, 16-mer random dsDNA library, 0.1% formaldehyde crosslink after washing; high values mean tight binding
# FLI1 = biological target: T1, FLI1 (Homo sapiens, UniProt Q01543 1-452); conditions: protein: recombinant; tags: N-terminal GST; dsDNA, one strand shown
# T1 sequence: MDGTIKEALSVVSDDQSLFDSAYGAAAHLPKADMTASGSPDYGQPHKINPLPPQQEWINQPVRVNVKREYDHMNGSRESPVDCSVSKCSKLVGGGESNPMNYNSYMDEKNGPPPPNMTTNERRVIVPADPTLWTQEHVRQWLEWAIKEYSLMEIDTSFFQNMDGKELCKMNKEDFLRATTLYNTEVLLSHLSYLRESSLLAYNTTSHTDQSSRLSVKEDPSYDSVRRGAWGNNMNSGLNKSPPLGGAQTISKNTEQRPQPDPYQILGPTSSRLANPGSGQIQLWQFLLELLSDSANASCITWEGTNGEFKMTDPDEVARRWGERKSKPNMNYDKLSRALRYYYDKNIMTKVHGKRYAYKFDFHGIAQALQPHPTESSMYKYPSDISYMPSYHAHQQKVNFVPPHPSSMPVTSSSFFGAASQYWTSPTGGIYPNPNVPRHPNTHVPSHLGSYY
# Summary of the method: (§1)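 Sequencing on an Illumina NextSeq500 followed washing, crosslinking with 0.1% formaldehyde, proximity ligation (BsaI/T4 ligase, 1 h, 37 °C) and PCR amplification of pools that had been incubated for 30 min at room temperature with 200 nmole of a random double-stranded 16-mer DNA library in Tris/NaCl/DTT/glycerol buffer. Each pool held DNA-barcoded human transcription factors, expressed in yeast as GST fusions and captured on glutathione beads, plus a tag-only sample. Binding signal is a hexamer's read frequency for a factor divided by its frequency in the tag-only sample.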
# ELK1 = biological target: T2, ELK1 (Homo sapiens, UniProt P19419 1-428); conditions: protein: recombinant; tags: N-terminal GST; dsDNA, one strand shown
# T2 sequence: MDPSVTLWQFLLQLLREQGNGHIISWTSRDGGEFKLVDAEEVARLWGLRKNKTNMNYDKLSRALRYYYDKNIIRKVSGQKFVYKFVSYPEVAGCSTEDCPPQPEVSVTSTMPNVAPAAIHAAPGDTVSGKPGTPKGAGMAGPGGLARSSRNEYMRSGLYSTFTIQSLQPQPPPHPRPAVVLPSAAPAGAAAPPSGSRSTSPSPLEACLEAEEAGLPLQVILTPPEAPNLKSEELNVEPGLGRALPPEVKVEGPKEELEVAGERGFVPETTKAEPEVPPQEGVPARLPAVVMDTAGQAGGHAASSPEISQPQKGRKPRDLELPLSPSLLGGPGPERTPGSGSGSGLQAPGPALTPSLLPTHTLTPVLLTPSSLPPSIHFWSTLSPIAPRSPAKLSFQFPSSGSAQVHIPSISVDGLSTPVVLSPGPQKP
# Summary of the method: as §1
# GABPA = biological target: T3, GABPA (Homo sapiens, UniProt Q06546 1-454); conditions: protein: recombinant; tags: N-terminal GST; dsDNA, one strand shown
# T3 sequence: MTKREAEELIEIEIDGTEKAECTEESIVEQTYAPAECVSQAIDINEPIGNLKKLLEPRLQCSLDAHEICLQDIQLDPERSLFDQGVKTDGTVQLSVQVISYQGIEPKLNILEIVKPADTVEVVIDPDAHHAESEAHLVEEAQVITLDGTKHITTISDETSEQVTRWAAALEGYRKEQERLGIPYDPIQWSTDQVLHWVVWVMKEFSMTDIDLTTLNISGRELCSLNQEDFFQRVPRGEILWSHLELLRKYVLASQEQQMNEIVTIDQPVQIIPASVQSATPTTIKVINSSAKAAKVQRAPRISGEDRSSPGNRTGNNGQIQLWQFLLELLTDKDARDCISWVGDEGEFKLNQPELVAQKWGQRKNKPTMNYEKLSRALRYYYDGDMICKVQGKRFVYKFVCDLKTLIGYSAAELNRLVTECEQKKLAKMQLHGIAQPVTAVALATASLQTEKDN
# Summary of the method: as §1
# ERG = biological target: T4, ERG (Homo sapiens, UniProt P11308 1-479); conditions: protein: recombinant; tags: N-terminal GST; dsDNA, one strand shown
# T4 sequence: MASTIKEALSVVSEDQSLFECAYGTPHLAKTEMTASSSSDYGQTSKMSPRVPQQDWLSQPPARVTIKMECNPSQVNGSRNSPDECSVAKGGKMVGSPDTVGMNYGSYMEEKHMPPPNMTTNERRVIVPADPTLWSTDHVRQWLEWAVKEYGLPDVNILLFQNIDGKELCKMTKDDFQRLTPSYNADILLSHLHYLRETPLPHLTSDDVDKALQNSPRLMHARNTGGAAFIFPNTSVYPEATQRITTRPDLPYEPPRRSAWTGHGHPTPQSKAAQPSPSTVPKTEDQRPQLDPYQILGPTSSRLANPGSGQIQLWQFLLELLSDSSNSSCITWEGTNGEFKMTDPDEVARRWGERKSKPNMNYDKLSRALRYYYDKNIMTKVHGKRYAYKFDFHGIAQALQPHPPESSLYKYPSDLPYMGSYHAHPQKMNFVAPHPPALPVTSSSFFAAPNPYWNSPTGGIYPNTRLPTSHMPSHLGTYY
# Summary of the method: as §1
# ELF1 = ELF1 (Homo sapiens, UniProt P32519 1-619); conditions: protein: recombinant; tags: N-terminal GST; dsDNA, one strand shown
# Summary of the method: as §1
# EHF = biological target: T5, EHF (Homo sapiens, UniProt Q9NZC4 1-300); conditions: protein: recombinant; tags: N-terminal GST; dsDNA, one strand shown
# T5 sequence: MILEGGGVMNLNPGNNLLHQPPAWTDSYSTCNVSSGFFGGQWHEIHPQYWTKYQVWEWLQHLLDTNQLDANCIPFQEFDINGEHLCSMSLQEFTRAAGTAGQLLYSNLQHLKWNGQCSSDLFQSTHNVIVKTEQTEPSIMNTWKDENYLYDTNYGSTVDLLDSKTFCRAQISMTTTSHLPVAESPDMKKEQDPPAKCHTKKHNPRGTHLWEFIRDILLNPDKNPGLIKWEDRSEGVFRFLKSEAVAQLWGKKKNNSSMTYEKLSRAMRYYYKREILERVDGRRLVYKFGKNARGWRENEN
# Summary of the method: as §1
# SPI1 = SPI1 (Homo sapiens, UniProt P17947 1-270); conditions: protein: recombinant; tags: N-terminal GST; dsDNA, one strand shown
# Summary of the method: as §1
# SPIB = SPIB (Homo sapiens, UniProt Q01892 1-262); conditions: protein: recombinant; tags: N-terminal GST; dsDNA, one strand shown
# Summary of the method: as §1
# ELK3 = biological target: T6, ELK3 (Homo sapiens, UniProt P41970 1-407); conditions: protein: recombinant; tags: N-terminal GST; dsDNA, one strand shown
# T6 sequence: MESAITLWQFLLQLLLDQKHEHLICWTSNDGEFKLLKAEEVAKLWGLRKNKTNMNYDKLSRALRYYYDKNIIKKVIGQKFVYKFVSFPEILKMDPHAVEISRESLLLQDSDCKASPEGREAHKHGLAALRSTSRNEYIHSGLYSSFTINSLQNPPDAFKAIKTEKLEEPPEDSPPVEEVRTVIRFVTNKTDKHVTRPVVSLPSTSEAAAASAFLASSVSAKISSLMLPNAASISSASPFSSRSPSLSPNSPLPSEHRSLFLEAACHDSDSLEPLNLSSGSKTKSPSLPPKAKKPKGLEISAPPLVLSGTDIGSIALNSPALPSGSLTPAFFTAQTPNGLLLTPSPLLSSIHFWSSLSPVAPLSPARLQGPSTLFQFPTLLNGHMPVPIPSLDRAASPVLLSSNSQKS
# Summary of the method: as §1
# FEV = biological target: T7, FEV (Homo sapiens, UniProt Q99581 1-238); conditions: protein: recombinant; tags: N-terminal GST; dsDNA, one strand shown
# T7 sequence: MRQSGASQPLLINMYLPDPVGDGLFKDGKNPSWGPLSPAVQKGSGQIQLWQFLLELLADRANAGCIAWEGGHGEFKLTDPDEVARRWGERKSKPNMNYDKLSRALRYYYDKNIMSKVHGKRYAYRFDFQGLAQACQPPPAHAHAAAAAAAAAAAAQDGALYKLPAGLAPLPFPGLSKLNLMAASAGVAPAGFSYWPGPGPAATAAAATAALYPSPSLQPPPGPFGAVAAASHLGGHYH
# Summary of the method: as §1
# ETV5 = ETV5 (Homo sapiens, UniProt P41161 1-510); conditions: protein: recombinant; tags: N-terminal GST; dsDNA, one strand shown
# Summary of the method: as §1
# HSF1 = HSF1 (Homo sapiens, UniProt Q00613 1-529); conditions: protein: recombinant; tags: N-terminal GST; chain copies: 3; dsDNA, one strand shown
# Summary of the method: as §1
# SPIC = biological target: T8, SPIC (Homo sapiens, UniProt Q8N5J4 1-248); conditions: protein: recombinant; tags: N-terminal GST; dsDNA, one strand shown
# T8 sequence: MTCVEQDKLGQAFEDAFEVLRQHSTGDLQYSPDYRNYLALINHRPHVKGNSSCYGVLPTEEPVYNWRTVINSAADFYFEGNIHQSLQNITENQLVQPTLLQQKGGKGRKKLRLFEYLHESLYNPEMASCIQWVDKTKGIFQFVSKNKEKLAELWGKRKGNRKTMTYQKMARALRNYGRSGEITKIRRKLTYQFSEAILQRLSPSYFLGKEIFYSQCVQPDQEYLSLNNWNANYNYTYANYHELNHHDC
# Summary of the method: as §1
# ELF4 = ELF4 (Homo sapiens, UniProt Q99607 1-663); conditions: protein: recombinant; tags: N-terminal GST; dsDNA, one strand shown
# Summary of the method: as §1
# ELK4 = biological target: T9, ELK4 (Homo sapiens, UniProt P28324-2 1-405); conditions: protein: recombinant; tags: N-terminal GST; dsDNA, one strand shown
# T9 sequence: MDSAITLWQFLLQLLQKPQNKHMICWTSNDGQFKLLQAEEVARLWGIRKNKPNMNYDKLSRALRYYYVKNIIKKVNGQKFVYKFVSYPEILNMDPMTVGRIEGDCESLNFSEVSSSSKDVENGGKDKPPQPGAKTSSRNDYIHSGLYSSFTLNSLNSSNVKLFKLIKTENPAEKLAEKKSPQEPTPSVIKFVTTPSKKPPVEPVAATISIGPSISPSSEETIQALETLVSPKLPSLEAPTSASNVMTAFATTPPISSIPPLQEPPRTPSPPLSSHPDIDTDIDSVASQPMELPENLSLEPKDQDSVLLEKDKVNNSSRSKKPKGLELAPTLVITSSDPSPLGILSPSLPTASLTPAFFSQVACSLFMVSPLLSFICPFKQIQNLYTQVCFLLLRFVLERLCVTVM
# Summary of the method: as §1
# ETV2 = biological target: T10, ETV2 (Homo sapiens, UniProt O00321 1-342); conditions: protein: recombinant; tags: N-terminal GST; dsDNA, one strand shown
# T10 sequence: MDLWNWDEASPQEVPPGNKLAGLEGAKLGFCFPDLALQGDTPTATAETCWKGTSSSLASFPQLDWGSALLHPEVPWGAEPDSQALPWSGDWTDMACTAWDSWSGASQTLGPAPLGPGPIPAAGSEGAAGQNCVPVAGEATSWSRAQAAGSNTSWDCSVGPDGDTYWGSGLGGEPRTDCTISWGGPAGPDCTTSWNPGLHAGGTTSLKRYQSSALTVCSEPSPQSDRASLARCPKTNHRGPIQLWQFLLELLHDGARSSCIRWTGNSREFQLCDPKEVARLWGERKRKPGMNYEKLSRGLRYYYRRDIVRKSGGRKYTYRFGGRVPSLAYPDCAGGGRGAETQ
# Summary of the method: as §1
# ELF3 = biological target: T11, ELF3 (Homo sapiens, UniProt P78545 1-371); conditions: protein: recombinant; tags: N-terminal GST; dsDNA, one strand shown
# T11 sequence: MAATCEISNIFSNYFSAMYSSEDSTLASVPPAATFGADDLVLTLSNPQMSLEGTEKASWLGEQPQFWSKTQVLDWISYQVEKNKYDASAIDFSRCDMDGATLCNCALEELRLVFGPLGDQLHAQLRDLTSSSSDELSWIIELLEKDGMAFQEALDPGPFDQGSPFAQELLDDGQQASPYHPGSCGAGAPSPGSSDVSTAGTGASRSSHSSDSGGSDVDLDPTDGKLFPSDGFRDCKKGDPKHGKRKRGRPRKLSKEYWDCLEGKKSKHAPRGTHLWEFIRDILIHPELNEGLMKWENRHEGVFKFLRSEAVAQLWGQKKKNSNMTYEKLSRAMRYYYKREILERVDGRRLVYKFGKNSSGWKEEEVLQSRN
# Summary of the method: as §1
# CRX = CRX (Homo sapiens, UniProt O43186 1-299); conditions: protein: recombinant; tags: N-terminal GST; dsDNA, one strand shown
# Summary of the method: as §1
# ETV1 = ETV1 (Homo sapiens, UniProt P50549 1-477); conditions: protein: recombinant; tags: N-terminal GST; dsDNA, one strand shown
# Summary of the method: as §1
# SPIB, sequence (Q01892 whole entry): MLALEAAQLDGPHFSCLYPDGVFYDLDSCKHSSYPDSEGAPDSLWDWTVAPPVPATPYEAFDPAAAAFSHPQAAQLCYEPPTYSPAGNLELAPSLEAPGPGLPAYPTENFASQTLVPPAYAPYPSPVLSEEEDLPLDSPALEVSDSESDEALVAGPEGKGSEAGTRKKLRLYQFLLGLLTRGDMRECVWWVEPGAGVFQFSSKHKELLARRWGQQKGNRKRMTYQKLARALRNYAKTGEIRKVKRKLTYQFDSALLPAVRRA
# ELF4, sequence (Q99607 whole entry): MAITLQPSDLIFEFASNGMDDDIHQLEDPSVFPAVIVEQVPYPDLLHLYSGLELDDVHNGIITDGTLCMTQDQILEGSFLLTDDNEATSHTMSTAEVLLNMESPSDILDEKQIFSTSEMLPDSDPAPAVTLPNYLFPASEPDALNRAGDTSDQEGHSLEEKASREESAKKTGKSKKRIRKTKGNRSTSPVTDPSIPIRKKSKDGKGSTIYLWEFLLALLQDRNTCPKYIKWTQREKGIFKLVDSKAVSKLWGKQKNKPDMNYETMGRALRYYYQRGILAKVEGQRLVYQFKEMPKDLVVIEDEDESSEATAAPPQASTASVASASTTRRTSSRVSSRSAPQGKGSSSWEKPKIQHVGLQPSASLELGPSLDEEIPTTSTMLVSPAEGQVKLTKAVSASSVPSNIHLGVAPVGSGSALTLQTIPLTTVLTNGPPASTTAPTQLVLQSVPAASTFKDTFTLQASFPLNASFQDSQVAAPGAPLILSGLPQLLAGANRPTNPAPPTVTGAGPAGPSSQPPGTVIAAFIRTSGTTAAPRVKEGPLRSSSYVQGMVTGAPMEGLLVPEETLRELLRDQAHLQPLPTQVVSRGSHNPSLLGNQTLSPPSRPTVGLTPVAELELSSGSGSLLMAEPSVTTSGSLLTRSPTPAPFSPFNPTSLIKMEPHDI
# ETV1, sequence (P50549 whole entry): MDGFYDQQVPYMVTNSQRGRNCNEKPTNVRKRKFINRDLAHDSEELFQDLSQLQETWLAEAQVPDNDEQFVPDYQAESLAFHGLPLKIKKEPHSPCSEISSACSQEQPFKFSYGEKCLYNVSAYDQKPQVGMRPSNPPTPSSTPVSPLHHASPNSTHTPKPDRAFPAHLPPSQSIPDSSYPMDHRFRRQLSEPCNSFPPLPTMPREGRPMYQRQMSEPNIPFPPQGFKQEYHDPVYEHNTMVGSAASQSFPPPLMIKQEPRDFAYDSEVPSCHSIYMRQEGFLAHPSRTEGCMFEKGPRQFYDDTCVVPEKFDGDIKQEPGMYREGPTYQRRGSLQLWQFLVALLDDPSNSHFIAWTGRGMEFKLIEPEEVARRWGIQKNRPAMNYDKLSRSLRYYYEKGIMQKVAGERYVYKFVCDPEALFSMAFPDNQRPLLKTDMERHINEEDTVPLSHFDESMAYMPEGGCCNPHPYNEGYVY
# HSF1, sequence (Q00613 whole entry): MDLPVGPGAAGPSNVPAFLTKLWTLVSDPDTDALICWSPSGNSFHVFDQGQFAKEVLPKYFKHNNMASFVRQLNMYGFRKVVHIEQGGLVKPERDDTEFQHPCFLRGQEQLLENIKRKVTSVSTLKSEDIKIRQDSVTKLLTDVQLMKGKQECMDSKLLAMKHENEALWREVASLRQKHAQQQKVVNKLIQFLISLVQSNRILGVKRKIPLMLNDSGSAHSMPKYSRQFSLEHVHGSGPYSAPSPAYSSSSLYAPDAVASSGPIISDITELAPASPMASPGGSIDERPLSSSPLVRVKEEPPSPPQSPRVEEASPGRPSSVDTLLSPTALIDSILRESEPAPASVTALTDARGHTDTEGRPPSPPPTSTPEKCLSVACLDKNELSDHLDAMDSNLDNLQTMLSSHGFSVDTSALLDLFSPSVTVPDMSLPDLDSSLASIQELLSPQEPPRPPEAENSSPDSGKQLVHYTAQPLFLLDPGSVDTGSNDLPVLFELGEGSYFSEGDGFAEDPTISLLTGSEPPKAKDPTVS
# ELF1, sequence (P32519 whole entry): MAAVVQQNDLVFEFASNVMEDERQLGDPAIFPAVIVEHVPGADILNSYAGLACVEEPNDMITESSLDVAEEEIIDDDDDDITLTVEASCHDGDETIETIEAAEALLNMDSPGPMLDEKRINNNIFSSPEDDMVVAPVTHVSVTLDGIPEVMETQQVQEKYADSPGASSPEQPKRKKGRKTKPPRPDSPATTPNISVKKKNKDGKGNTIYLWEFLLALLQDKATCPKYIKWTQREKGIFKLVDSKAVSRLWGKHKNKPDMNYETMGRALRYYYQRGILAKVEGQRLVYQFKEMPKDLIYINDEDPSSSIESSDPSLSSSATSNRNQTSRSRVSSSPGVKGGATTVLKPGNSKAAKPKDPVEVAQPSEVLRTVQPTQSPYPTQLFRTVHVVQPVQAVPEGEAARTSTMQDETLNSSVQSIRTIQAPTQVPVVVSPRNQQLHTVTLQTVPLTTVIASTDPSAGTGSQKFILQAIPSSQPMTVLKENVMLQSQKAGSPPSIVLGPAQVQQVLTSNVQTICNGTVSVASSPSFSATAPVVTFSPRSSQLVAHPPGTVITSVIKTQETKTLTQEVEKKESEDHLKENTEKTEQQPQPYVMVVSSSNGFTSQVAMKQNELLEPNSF
# ETV5, sequence (P41161 whole entry): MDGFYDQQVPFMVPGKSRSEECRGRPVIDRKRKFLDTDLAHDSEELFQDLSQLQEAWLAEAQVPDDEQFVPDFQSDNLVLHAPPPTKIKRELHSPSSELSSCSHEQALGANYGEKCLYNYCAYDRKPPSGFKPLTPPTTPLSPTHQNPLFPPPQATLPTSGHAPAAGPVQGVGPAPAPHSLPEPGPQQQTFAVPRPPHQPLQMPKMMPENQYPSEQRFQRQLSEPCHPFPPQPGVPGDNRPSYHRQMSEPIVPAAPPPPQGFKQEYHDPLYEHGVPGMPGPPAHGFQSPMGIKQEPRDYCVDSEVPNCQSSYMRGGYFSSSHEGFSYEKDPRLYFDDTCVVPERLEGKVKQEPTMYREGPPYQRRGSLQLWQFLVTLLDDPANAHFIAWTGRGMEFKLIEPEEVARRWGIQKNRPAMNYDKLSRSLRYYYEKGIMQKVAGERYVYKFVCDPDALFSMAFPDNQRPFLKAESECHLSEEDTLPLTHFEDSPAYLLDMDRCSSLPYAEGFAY
# CRX, sequence (O43186 whole entry): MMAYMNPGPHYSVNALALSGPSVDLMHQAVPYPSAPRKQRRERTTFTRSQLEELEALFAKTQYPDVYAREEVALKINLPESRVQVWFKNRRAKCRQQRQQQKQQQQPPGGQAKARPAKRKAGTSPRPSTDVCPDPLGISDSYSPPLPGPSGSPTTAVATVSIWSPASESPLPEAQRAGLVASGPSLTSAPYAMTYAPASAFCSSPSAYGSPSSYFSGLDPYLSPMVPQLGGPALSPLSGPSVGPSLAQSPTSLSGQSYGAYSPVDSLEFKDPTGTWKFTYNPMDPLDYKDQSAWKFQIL
sequence,measurement,setting,value
TTTTAA,binding signal,FLI1,"1.26 fold enrichment (6-mer frequency, TF over GST control)"
same,binding signal,ELK1,"1.28 fold enrichment (6-mer frequency, TF over GST control)"
same,binding signal,GABPA,"1.25 fold enrichment (6-mer frequency, TF over GST control)"
same,binding signal,ERG,"1.2 fold enrichment (6-mer frequency, TF over GST control)"
same,binding signal,ELF1,"1.29 fold enrichment (6-mer frequency, TF over GST control)"
same,binding signal,EHF,"1.22 fold enrichment (6-mer frequency, TF over GST control)"
same,binding signal,SPI1,"1.32 fold enrichment (6-mer frequency, TF over GST control)"
same,binding signal,SPIB,"1.26 fold enrichment (6-mer frequency, TF over GST control)"
same,binding signal,ELK3,"1.3 fold enrichment (6-mer frequency, TF over GST control)"
same,binding signal,FEV,"1.26 fold enrichment (6-mer frequency, TF over GST control)"
same,binding signal,ETV5,"1.24 fold enrichment (6-mer frequency, TF over GST control)"
same,binding signal,HSF1,"1.59 fold enrichment (6-mer frequency, TF over GST control)"
same,binding signal,SPIC,"1.15 fold enrichment (6-mer frequency, TF over GST control)"
same,binding signal,ELF4,"1.28 fold enrichment (6-mer frequency, TF over GST control)"
same,binding signal,ELK4,"1.22 fold enrichment (6-mer frequency, TF over GST control)"
same,binding signal,ETV2,"1.27 fold enrichment (6-mer frequency, TF over GST control)"
same,binding signal,ELF3,"1.32 fold enrichment (6-mer frequency, TF over GST control)"
same,binding signal,CRX,"2.18 fold enrichment (6-mer frequency, TF over GST control)"
same,binding signal,ETV1,"1.26 fold enrichment (6-mer frequency, TF over GST control)"
